# The list is not random: actives were taken first. Their share in the collection is about 2.7%.
# SKN-1 inh: C. elegans SKN-1 inhibition; C. elegans VP596 Pgst-4::GFP/RFP ratio, acrylamide-induced, 24 h; inhibition, % at 21.8 µM; 360,000 tested, 0.49% active; AID 624304;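 active = interference check ratio from 0.5 to 1.5 plus GFP to RFP signal ratio inhibition reaching or exceeding a fixed threshold, cut at about 30% in these data, passing the limit was not always enough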
# F508del corr: correctors of CFTR F508del function in bronchial epithelial cells | CFBE cells, YFP halide quenching; stimulated with forskolin plus potentiator P3; % fluorescence drop versus neutral controls | activity (quench increase), % at 7.58 µM | 350,000 tested, 0.36% active | AID 720511;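 active = mean added fluorescence quench of at least 8% versus neutral control, with both replicates also reaching 8%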;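 also: cells transiently co-express mutant CFTR-F508del with the halide-sensitive YFP; corrector assay measuring rescue of mutant channel to the surface after 24 h compound exposure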
# ATG4B inhibitor: blocks human ATG4B protease cleavage of LC3 substrate; AID 504462; 340,000 tested, 0.51% active; inhibition, % at 8.33 µM; ATG4B cleavage of LC3-PLA2, NBD-HPC fluorescence, 1 h; Q9Y4P1; in the data active = inhibition above about 40%
# MPTP inh: permeability transition pore inhibition; isolated mouse mitochondria, Ca2+ swelling absorbance, 30 min; inhibition, % at 10 µM; 360,000 tested, 1.4% active; AID 602449;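 active = inhibition of 50% or more, scaled per plate between neutral and stimulator controls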;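 also: 0% = DMSO wells given calcium and 100% = 1 mM EGTA wells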
# CendR NRP1 mod: alters CendR peptide binding to human NRP-1. FAM-RPARPAR peptide binding to NRP-1, fluorescence polarization. O14786. inhibition, % at 25 µM. 360,000 tested, 0.85% active. AID 602438;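 active = inhibition or corrected inhibition above about 18%, plus a signal ratio from 0.5 to 1.5, limit read from the data, passing the limit was not always enough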
# * hit, by the source's call; / = no result shown.
SMILES,SKN-1 inh,F508del corr,ATG4B inhibitor,MPTP inh,CendR NRP1 mod
COC(=O)c1sccc1NC(=O)c1ccnn1C,5,-5,-4,0,25*
C[N+](C)(CC#Cc1ccccc1)CC(=O)c1ccccc1,-6,/,17,-1,42*
O=C(CCN1CCN(c2ccccc2)CC1)NNC(=O)Cc1ccccc1Cl,4,1,-3,0,37*
CC(=O)NS(=O)(=O)c1ccc(N=NN2CCOCC2)cc1,21,1,3,-2,27*
C[C@@H]1CN([C@@H](C)CO)S(=O)(=O)c2ccc(C#CC3(O)CCCC3)cc2O[C@H]1CN(C)C(=O)Nc1ccc(F)cc1,/,-1,/,/,/
COc1ccc(NC(=O)N(C)C[C@@H]2Oc3ccc(NC(=O)Nc4cccc5ccccc45)cc3CC(=O)N([C@H](C)CO)C[C@H]2C)cc1,/,1,/,/,/
O=C1C2C(C(=O)N1Cc1cccnc1)C1C=CC2C12CC2 (stereo not drawn),41*,/,5,-3,2
CCOC(=O)/C=C1\NC(=O)CS1,6,/,-13,1,28*
CC1Cc2nc(SCC(=O)N3CCOCC3)n(-c3ccccc3)c(=O)c2S1 (stereo not drawn),23,8.3*,2,0,-12
C[C@@H]1CCCCO[C@@H](CN(C)C(=O)Cc2ccccc2)[C@H](C)CN([C@H](C)CO)C(=O)c2cc(NC(=O)NC3CCCCC3)ccc2O1,/,1,/,/,/
CC1CCN(c2nc(-c3cccnc3)nc3scc(-c4ccccc4)c23)CC1,15,/,3,6,-9
Nc1ccc2c(c1)sc1ccccc12,54*,/,-5,0,14
COc1ccc(/C=N/NC(=O)c2[nH]c3ccc(Cl)cc3c2-c2ccccc2)c(C(=O)O)c1OC,16,0,7,-1,-3
CCC(CC)c1nnc(NC(=O)c2cccc(S(=O)(=O)N3CCc4ccccc43)c2)s1,14,-7,-23,7,22
c1ccc(Nc2nc(-c3ccccc3)nc3ccccc23)cc1,17,1,1,1,-9
CC1(Cc2cccc(C(F)(F)F)c2)C(=O)Nc2ccc(-c3ccc(F)c(Cl)c3)cc21 (stereo not drawn),40*,-2,/,2,-6
COc1ccc(C2C(C(C)=O)=C(C)N=c3s/c(=C\c4ccco4)c(=O)n32)c(OC)c1 (stereo not drawn),-2,/,-6,3,-10
O=C(CNC(=O)C12CC3CC(CC(C3)C1)C2)NC1=NCCS1,5,/,2,-2,26*
CCCNC(=O)C(Cc1ccccc1)NC(=O)c1ccc(-c2ccccc2)cc1 (stereo not drawn),4,0,2,2,12
COc1ccc(C2CC(c3ccccc3)Nc3nc(NC(=O)c4cccs4)nn32)cc1 (stereo not drawn),-5,/,8,1,31*
COc1ccc2c(=O)c(-c3ccc(OC)c(OC)c3)coc2c1,-4,0,2,2,-3
Cc1ccc(C(=O)Nc2ccccc2C(=O)Nc2ccccn2)cc1Cl,3,-2,-8,4,28*
CC(=O)NC(c1ccc([N+](=O)[O-])cc1)c1c(O)ccc2ccccc12 (stereo not drawn),2,1,-19,12,2
Cc1ccc(-c2nc3c(C)cc(Br)cn3c2Cc2ccsc2)cc1,28,1,/,-1,-1
C[C@H](CO)N1C[C@H](C)[C@H](CN(C)Cc2cccc(C(F)(F)F)c2)Oc2ncccc2C1=O,/,0,/,/,/
SMILES,SKN-1 inh,F508del corr,ATG4B inhibitor,MPTP inh,CendR NRP1 mod
C[C@@H]1CN([C@H](C)CO)C(=O)c2cc(NC(=O)NC3CCCCC3)ccc2O[C@@H](C)CCCCO[C@@H]1CN(C)C(=O)Nc1ccccc1,/,2,/,/,/
COC1=C(N)C(=O)c2nc(C)ccc2C1=O,-11,6,28,0,31*
S=C(NCc1ccco1)Nc1ccc(Cl)cc1,10,0,-3,1,-4
CCOc1ccc2[nH]cc(C(=O)NCc3ccc(F)cc3)c(=O)c2c1,13,-1,-10,1,39*
CN(C)C(=O)CN1C(=O)NC2(CCc3ccccc32)C1=O (stereo not drawn),37*,1,-5,-1,-10
Cc1ccc2cc(CN(CCc3ccccc3)C(=S)NCCCN(C)C)c(=O)[nH]c2c1,12,-1,1,0,13
COc1cccc(S(=O)(=O)N[C@@H]2CC[C@@H](CC(=O)NCc3ccc(Cl)cc3)O[C@H]2CO)c1,/,0,/,/,/
O=c1cc(-c2ccccc2F)oc2ccccc12,-7,/,-6,0,-1
O=S(=O)(Cc1ccc(Cl)cc1)Oc1ccc(Cl)cc1,46*,-3,5,2,10
C[C@@H]1CN([C@H](C)CO)C(=O)c2cc(NC(=O)Cn3cnnn3)ccc2O[C@H]1CN(C)Cc1ccncc1,/,3,/,/,/
COc1ccc(C)cc1NC(=O)CNC(c1ccccc1)c1ccc(C)cc1 (stereo not drawn),0,13*,5,-1,-4
C[C@@H]1CCCCO[C@H](CN(C)Cc2ccc(C(=O)O)cc2)[C@@H](C)CN([C@H](C)CO)C(=O)c2cc(NS(C)(=O)=O)ccc2O1,/,-1,/,/,/
Nc1ccc(O)c2c1C(=O)c1ccccc1C2=O,63,-2,-15,11,34*
CC(=O)Nc1ccc(Oc2cc(C#N)c(C#N)cc2N2CCCCCC2)cc1,26,/,-10,-3,1
Cn1c(CCN2CCCC2)nc2cc(NC(=O)COc3ccc(Cl)cc3)ccc21,12,0,/,0,19*
CCCCS(=O)(=O)N1CCCc2nc(-c3ccc(F)cc3)ccc21,/,-2,/,/,/
COc1ccc2c3c(n(C)c2c1)[C@H](CO)N(C(=O)CN1CCOCC1)CC31CN(C)C1,/,0,/,/,/
Cn1cnc(S(=O)(=O)N2C[C@@H](O)COC[C@H]3O[C@H](CC(=O)NC4CCCC4)CC[C@@H]32)c1,/,0,/,/,/
CCCC(=O)NC(c1ccc(Cl)cc1)c1ccc2cccnc2c1O (stereo not drawn),12,15*,6,8,6
Cc1noc(C)c1S(=O)(=O)N(C)C[C@@H]1Oc2ccc(NS(=O)(=O)c3ccc(Cl)cc3)cc2CC(=O)N([C@H](C)CO)C[C@@H]1C,/,1,/,/,/
NS(=O)(=O)c1ccc(CNc2ccc3ccccc3n2)cc1,9,8.7*,1,1,2
CCC(C)C(N)C(=O)NC(CCC(=O)OCc1ccccc1)C(N)=O (stereo not drawn),8,/,-11,0,2
O=C(NCc1cccs1)c1ccc(S(=O)(=O)N2CCOCC2)cc1,2,-3,-4,-2,21*

# Assay outcomes: PubChem BioAssay, several laboratories
